Out of some 310,000 compounds screened, about 14,000 (4.5%) showed an effect of 50% or more. Effects have a minus sign here. The entries come from a sample that favours strong results as a whole.
Each compound was assayed against human ether-à-go-go-related gene (hERG) potassium channel (human, UniProt Q12809) (assay: primary screen, population patch clamp on CHO cells stably expressing hERG; higher = less effect of the substance).
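Also: peak tail current of the secondary pulse compared with the same well before compound.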

Chain of human ether-à-go-go-related gene (hERG) potassium channel (Q12809 whole entry, looked up): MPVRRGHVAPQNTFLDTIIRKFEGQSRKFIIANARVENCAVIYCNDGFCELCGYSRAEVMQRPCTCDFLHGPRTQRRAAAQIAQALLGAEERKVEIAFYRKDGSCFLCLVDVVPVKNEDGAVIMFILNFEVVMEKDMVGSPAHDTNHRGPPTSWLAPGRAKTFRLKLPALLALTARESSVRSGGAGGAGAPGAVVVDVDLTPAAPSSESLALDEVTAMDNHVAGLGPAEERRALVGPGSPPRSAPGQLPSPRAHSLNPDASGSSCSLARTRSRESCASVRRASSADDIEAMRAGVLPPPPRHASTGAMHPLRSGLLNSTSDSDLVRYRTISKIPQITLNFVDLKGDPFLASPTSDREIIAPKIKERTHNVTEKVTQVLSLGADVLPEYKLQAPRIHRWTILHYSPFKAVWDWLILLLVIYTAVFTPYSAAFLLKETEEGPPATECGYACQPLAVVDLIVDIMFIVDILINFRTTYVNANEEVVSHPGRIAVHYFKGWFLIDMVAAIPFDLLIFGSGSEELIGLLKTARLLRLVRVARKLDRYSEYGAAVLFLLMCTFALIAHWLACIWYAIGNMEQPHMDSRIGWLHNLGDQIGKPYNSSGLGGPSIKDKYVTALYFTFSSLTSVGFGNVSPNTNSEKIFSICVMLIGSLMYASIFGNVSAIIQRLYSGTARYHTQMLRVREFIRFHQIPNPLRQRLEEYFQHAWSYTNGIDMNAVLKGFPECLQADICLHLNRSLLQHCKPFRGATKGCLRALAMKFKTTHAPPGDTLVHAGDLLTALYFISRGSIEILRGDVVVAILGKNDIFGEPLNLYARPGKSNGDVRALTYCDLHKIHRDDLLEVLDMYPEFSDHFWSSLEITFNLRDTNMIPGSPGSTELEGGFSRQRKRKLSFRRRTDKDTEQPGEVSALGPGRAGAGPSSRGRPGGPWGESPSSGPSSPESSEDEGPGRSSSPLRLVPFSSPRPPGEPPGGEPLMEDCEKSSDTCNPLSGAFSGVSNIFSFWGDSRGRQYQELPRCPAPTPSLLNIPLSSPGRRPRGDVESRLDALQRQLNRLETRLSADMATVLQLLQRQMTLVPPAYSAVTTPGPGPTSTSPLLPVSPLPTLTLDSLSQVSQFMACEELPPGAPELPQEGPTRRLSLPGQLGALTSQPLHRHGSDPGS

Row | Compound | hERG current change (%, negative = inhibition) at 10uM
1 | Cn1c(CCn2ccccc2=O)nc2cc(NC(=O)COc3ccccc3)ccc21 | -40.6%
2 | Cl.O=C(Cc1ccccc1)NC1CCN(Cc2ccccc2)CC1 | 1.21%
3 | CC(OC(=O)/C=C/c1ccco1)C(=O)NC1CCCCC1C (stereo not shown) | -3.2%
4 | Cc1c(NC(=S)/C=C2\N(C)c3ccccc3C2(C)C)c(=O)n(-c2ccccc2)n1C | 0.171%
5 | CCOC(=O)c1cnc(COc2ccccc2Cl)[nH]c1=O | 16%
6 | CCC(C(=O)O)n1nc(-c2ccccc2)c2cc(Cl)ccc21 (stereo not shown) | 13.8%
7 | Cc1c(C)c2ccc(OCC(=O)NCCN3CCOCC3)c(C)c2oc1=O | 1.61%
8 | Cc1cccc(N2CCN(Cc3cc(=O)n4ccsc4n3)CC2)c1C | -37.1%
9 | CCn1nc(C(=O)N2CCN(Cc3nc4ccccc4s3)CC2)c2ccccc2c1=O | -68.9%
10 | O=C(C1CCCN(CCCc2ccccc2)C1)N1CCCCC1 (stereo not shown) | -38.8%
11 | CC(NC(=O)c1ccc([N+](=O)[O-])cc1Cl)C1CC2CCC1C2 (stereo not shown) | -58.2%
12 | O=C(NC(=S)NCCN1CCOCC1)c1ccc(F)cc1 | -4.01%
13 | O=C(Nc1ccc(Cl)c([N+](=O)[O-])c1)c1ccc(NCCCN2CCOCC2)c([N+](=O)[O-])c1 | -10.2%
14 | COc1ccc(C(=O)N/C(=C\c2cn(C)c3ccccc23)C(=O)NCCCn2ccnc2)cc1 | 26.3%
15 | COC(=O)CN1CCN(C(=O)c2ccco2)CC1 | 10%
16 | CCC(=O)N1CCc2cc(S(=O)(=O)N3CCc4ccccc43)ccc21 | 2.61%
17 | CC(C)NC(=O)c1ccccc1NC(=O)Cc1ccc([N+](=O)[O-])cc1 | -33.8%
18 | Cc1nnc(NC(=O)/C=C/c2ccco2)s1 | 26.3%
19 | COc1cc(NC(=O)C/C(C)=N/NC(=O)c2cccs2)c(OC)cc1Cl | -14.4%
20 | Cn1c(CS(=O)Cc2c(Cl)cccc2Cl)nnc1SCc1c(Cl)cccc1Cl (stereo not shown) | -45.1%
21 | CCOc1ccc(NC(=O)CN(C)C(=O)c2ccc(N3CCOCC3)c([N+](=O)[O-])c2)cc1OCC | -19.1%
22 | O=C(NCc1cccs1)c1cc(-c2ccccc2)nn1CC1CC(c2cccc([N+](=O)[O-])c2)=NO1 (stereo not shown) | -66.9%
23 | COC(=O)c1ccc(CN2CCCC(CO)(Cc3ccc(F)cc3F)C2)cc1 (stereo not shown) | -42.3%
24 | Cc1ccc(NC(=O)C2CCN(S(=O)(=O)c3ccc4c(c3)CCCC(=O)N4)CC2)cc1N(C)C | -14.7%
25 | O=C(NC1CCCC1)C(c1cccnc1)N(CCc1ccccc1)C(=O)c1ccco1 (stereo not shown) | -69%
26 | COc1ccc(CN2CCN(Cc3cccc4nonc34)CC2CCO)c(C)c1C (stereo not shown) | -68.3%
27 | Cl.O=C(NCCCN1CCOCC1)c1c(O)c2ccccc2[nH]c1=O | -47.9%
28 | CN(C)CCCN=Cc1c(-c2ccccc2)[nH]n(-c2nc3ccccc3s2)c1=O | -71%

From publication PMC4336329 (PLoS ONE, 2015)
